PubChem BioAssay AID818 (SRMLSC, 2007)
About 2,100 (1.5%) of roughly 140,000 compounds were called active.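 How the source made its calls: active means viability at or under a set limit, the compound median less 4 SD (cut at about 6% in these data); inactive means the rest.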 This excerpt belongs to a sample that is enriched for actives.

experiment: primary screen for suppressors of beta-catenin knockout HCT116 cell growth, colon tumor, human (AID 818); conditions: CellTiter-Glo, 60 h, at 10 µM, hits give low values;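 further: 0% = Hyamine 1622 control at 20 µM and 100% = untreated cell control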

Row | SMILES | viability
1 | CC(C)(C)NC(=O)C(=O)NCc1ccncc1 | 98.5% (inactive)
2 | S=C1SCN(CCN2CCOCC2)CN1Cc1ccccc1 | 20.5% (inactive)
3 | Cc1cc(-c2n[nH]c(=S)n2/N=C/C(Br)=C/c2ccccc2)n[nH]1 | 2.95% (active)
4 | N#C/C(=C(/O)COC(=O)COc1ccc(Cl)cc1)c1nc2ccccc2[nH]1 | 5.63% (active)
5 | CC(=O)Nc1ccc(S(=O)(=O)NCC(=O)OCc2cc(=O)oc3ccc4ccccc4c23)cc1 | 83.8% (inactive)
6 | C=CCNC(=O)/C=C/c1ccc(C(C)C)cc1 | 90.7% (inactive)
7 | O=C(c1cccc(C(=O)N2CCN(c3ccc(F)cc3)CC2)c1)N1CCN(c2ccc(F)cc2)CC1 | 47.4% (inactive)
8 | O=C(/C=C\c1ccc2c(c1)OCO2)NC1(C(=O)Nc2ccc3c(c2)OCCO3)CCCCC1 | 102% (inactive)
9 | CCOc1ccc2nc(Nc3nc4ccc(NC(C)=O)cc4s3)sc2c1 | 74.6% (inactive)
10 | Oc1ccc(/C=N/NC2=NCCCCC2)c(O)c1 | 94.7% (inactive)
11 | COc1ccc(C/C(C)=N/NC(=O)c2ccncc2)cc1 | 91.1% (inactive)
12 | Cc1ccc(-n2c(SCC(=O)N/N=C/C=C/c3ccccc3[N+](=O)[O-])nc3ccccc3c2=O)cc1 | 83.5% (inactive)
13 | O=C(Nc1ccc([N+](=O)[O-])cc1)C1(c2ccccc2)CCOCC1 | 94.8% (inactive)
14 | CCC(CC)C(=O)N1CCN(c2cccc(C)c2C)CC1 | 43.6% (inactive)
15 | CCc1cccc(C)c1NC(=O)COC(=O)Cc1ccsc1 | 80.8% (inactive)
16 | Cc1cc(Br)ccc1SCC(=O)OCC(=O)NCc1ccc2c(c1)OCO2 | 85.9% (inactive)
17 | COc1cccc(NC(=S)NCc2ccco2)c1 | 96.7% (inactive)
18 | Cc1cccc(OCC(=O)NC(=S)Nc2ccccc2N2CCOCC2)c1 | 98.4% (inactive)
19 | COc1cc(NS(=O)(=O)c2ccccc2)ccc1-n1nc(C)cc1C | 101% (inactive)
20 | CCC1CCc2c(sc(NC(C)=O)c2C#N)C1 (stereo not given) | 101% (inactive)
21 | COc1cccc(/C=N/Nc2ncc(C(F)(F)F)cc2Cl)c1O | 2.51% (active)
22 | Cc1coc2c(O)cc3c(c12)OC1(N2CCCCC2)C(=O)NCCCC31 (stereo not given) | 2.34% (active)
23 | Cc1cc2oc(=O)cc(CN3CCN(S(=O)(=O)c4cccs4)CC3)c2cc1C(C)C | 76.9% (inactive)
24 | CCc1ccc(NC2Nc3cc(C)nn3S2)cc1 (stereo not given) | 95.4% (inactive)

Row | SMILES | viability
25 | Cc1ccc(C(=O)NC(=S)NCCN2CCOCC2)cc1 | 101% (inactive)
26 | COC(=O)C(NC(=O)c1ccc(OC)cc1)(Nc1ncc(S(=O)(=O)c2ccc([N+](=O)[O-])cc2)s1)C(F)(F)F (stereo not given) | 77.8% (inactive)
27 | NC1=NC(=O)S/C1=C\c1ccc(O)cc1 | 78.6% (inactive)
28 | O=C(c1ccc(S(=O)(=O)c2ccccc2)cc1)N1CCCCCC1 | 93.2% (inactive)
29 | O=C(Nc1cccc(F)c1)c1coc(=O)c(Br)c1 | 45% (inactive)
30 | O=C(/C(=C/c1cccc(Cl)c1)c1nc2ccccc2[nH]1)c1ccccc1 | 1.3% (active)
31 | CCOC(=O)C1=C(C)NC(=S)NC1c1cccs1 (stereo not given) | 84.5% (inactive)
32 | CN(Cc1ccccc1)Cc1ccccc1F | 83% (inactive)
33 | COC(=O)c1sccc1NC(=O)COc1ccc(Cl)cc1 | 68.7% (inactive)
34 | CCOc1ccc(C(=O)Nc2cccc(SC)c2)cc1 | 86.8% (inactive)
35 | N#C/C(=C/c1ccc(N2CCCCC2)o1)C(=O)NCCc1c[nH]c2ccccc12 | 90.2% (inactive)
36 | COC(=O)c1ccc(C(=O)OC)c(NC(=S)N2CCN(c3cc(Cl)ccc3C)CC2)c1 | 92.1% (inactive)
37 | Cc1ccc(NC(=O)CN(C)Cc2ccc(F)cc2)c([N+](=O)[O-])c1 | 91.3% (inactive)
38 | COc1ccc(-n2c(C)cc(C(=O)CN3C(=O)NC4(CCc5ccccc54)C3=O)c2C)cc1 (stereo not given) | 70.1% (inactive)
39 | CCOC(=O)c1c(C)[nH]c(=S)c(C#N)c1-c1ccccc1 | 101% (inactive)
40 | FC(F)Oc1ccccc1NC(=S)Nc1cccc(Cl)c1Cl | 94.2% (inactive)
41 | CCOC(=O)CN(Cc1ccc(OC)c(OC)c1)S(=O)(=O)c1ccc(OC)cc1 | 91.4% (inactive)
42 | O=C(/C=C/c1ccccc1)c1ccccc1O | 83.6% (inactive)
43 | COc1ccc(C2Nc3ccccc3C(=O)N2c2ccc(F)cc2)cc1Cn1nnc2ccccc21 (stereo not given) | 69.3% (inactive)
44 | CCCC1OC23CCCCC2C(C#N)(C#N)C1(C#N)C(=N)O3 (stereo not given) | 85.5% (inactive)
45 | COc1ccc(C(CCN(Cc2ccc(OC)c(OC)c2)C(=O)CCl)c2ccccc2)cc1 (stereo not given) | 1.9% (active)
46 | O=C(c1c(Cl)nc2sccn12)N1CCCc2ccccc21 | 91.5% (inactive)
47 | FC(F)(F)c1cccc(NC(=S)Nc2cccc(Cl)c2)c1 | 5.77% (active)
48 | Cc1ccc(S(=O)(=O)N(Cc2ccc(Cl)cc2)c2ccccc2C(=O)NCc2cccnc2)cc1 | 81.5% (inactive)

Row | SMILES | viability
49 | CCOc1ccc(NC(=O)CCC(=O)n2nc(C)cc2C)cc1 | 96.2% (inactive)
50 | Cc1cc2c(C)nc(N/N=C/c3ccccc3)nc2o1 | 92% (inactive)
51 | O=C1NC(=Nc2ccc(Cl)cc2)SC1Cc1cccc(Cl)c1Cl (stereo not given) | 101% (inactive)
52 | Cc1[nH]n(-c2cccc(Cl)c2)c(=O)c1/C=N/n1c(C)nc2ccccc2c1=O | 85.9% (inactive)
53 | C=CCOc1c(Br)cc(/C=N\n2nnnc2N)cc1OC | 85.3% (inactive)
54 | CCOC(=O)c1c(NC(=O)C2(C)Cc3ccccc3C(=O)O2)sc2c1CCCC2 (stereo not given) | 79.4% (inactive)
55 | CCOC(=O)c1ccccc1NS(=O)(=O)c1ccc(OC)cc1 | 17.6% (inactive)
56 | COc1ccc(NC(=O)/C(Cl)=C(/Cl)S(=O)Cc2ccc(C)cc2)cn1 (stereo not given) | 0.98% (active)
57 | O=C(Cn1c(-c2ccccn2)nc2ccccc21)NCCN1CCOCC1 | 98.8% (inactive)
58 | CC(C)OCCCNc1ncnc2c1[nH]c1ccc(F)cc12 | 9.7% (inactive)
59 | COC(=O)c1cc(NC(=O)Cc2ccccc2[N+](=O)[O-])ccc1Cl | 80.7% (inactive)
60 | Cc1ccc(S(=O)(=O)NCCSc2ccccc2)cc1[N+](=O)[O-] | 104% (inactive)
61 | COc1ccc(C(=O)OCC(=O)NC(=O)CCSc2ccccc2)cc1 | 97.4% (inactive)
62 | Nc1ccc(Nc2ccccc2)cc1 | 5.41% (active)
63 | COc1cccc(/C=N/NC(=O)c2cccc([N+](=O)[O-])c2)c1OS(=O)(=O)c1ccc(C)cc1 | 80.7% (inactive)
64 | COC(=O)CN1C(=O)C(O)=C(C(C)=O)C1c1ccc([N+](=O)[O-])cc1 (stereo not given) | 86.9% (inactive)
65 | Cc1cc(NC(=O)CCC(=O)N(c2cccc(F)c2)C(C(=O)NC2CCCC2)c2ccncc2)no1 (stereo not given) | 94.3% (inactive)
66 | Cc1ccc(-c2csc(NC(=O)c3cccs3)n2)cc1 | 95.5% (inactive)
67 | O=C(Nc1cccc2ccccc12)c1onc2c1CCCC2 | 1.26% (active)
68 | Cc1ccc(-c2nc(-c3cccnc3)sc2CC(=O)Nc2ccc(C)c(Cl)c2)cc1 | 58.3% (inactive)
69 | Cc1cc(/C=C2\SC(=Nc3ccc(N4CCOCC4)cc3)N(C)C2=O)c(C)n1-c1cccnc1 | 54.8% (inactive)
70 | COc1cccc(NC(=O)Cc2ccc(C)cc2)c1 | 99.6% (inactive)
71 | CSCC[C@H](NC(=O)OC(C)(C)C)C(=O)N/N=C/c1cc2ccc(C)cc2nc1Cl | 1.02% (active)
72 | Oc1ccc(Cl)cc1/C=N/c1nc2ccccc2[nH]1 | 89.3% (inactive)

Row | SMILES | viability
73 | C=C1c2cc(CC)ccc2NC(=O)N1c1ccc(C)cc1 | 98.3% (inactive)
74 | c1ccc2c(c1)C(=NC1CCCCC1)NC2=NC1CCCCC1 | 5.56% (active)
75 | CCOC(=O)c1ccccc1N1C(=O)C2Sc3[nH]c(=O)sc3C(/C=C/c3ccccc3)C2C1=O (stereo not given) | 91.4% (inactive)
76 | CCOc1ccc(NC(=O)CCC(=O)N/N=C/c2ccc([N+](=O)[O-])s2)cc1 | 5.45% (active)
77 | CCOc1ccc2nc(NC(=O)c3cc([N+](=O)[O-])ccc3N3CCOCC3)sc2c1 | 39.5% (inactive)
78 | CCOc1ccc(C(=O)Nc2nccs2)cc1[N+](=O)[O-] | 94% (inactive)
79 | CC1=C(C)CC(C(=O)NNC(=O)c2ccccc2O)C(C(=O)O)C1 (stereo not given) | 5.74% (active)
80 | C/C(=N\NC(=O)Cc1ccc(F)cc1)c1ccc(F)cc1 | 99.1% (inactive)
81 | CC[C@H]1CN2CCc3cc(OC)c(OC)cc3[C@@H]2C[C@@H]1C[C@H]1NCCc2cc(OC)c(OC)cc21 | 4.12% (active)
82 | CCCCCCc1cc2cc(-c3nnc(-c4ccccc4)o3)c(=O)oc2cc1O | 1.64% (active)
83 | Cc1ccc(/C=N/NC(=O)COc2ccccc2-c2ccccc2)cc1 | 13.9% (inactive)
84 | Cc1ccccc1OC/C(O)=C(\C#N)c1nc2ccccc2[nH]1 | 78.6% (inactive)
85 | Cc1nc(N2CCCC2C(=O)O)c2oc3ccccc3c2n1 (stereo not given) | 95.6% (inactive)
86 | CCC(C)N1C(=O)S/C(=C/c2ccc(Sc3nc4ccccc4[nH]3)o2)C1=O (stereo not given) | 4.08% (active)
87 | Cc1cc(C)cc(C(=O)NC(=S)Nc2ccc3[nH]c(=O)[nH]c3c2)c1 | 95.8% (inactive)
88 | Cc1cc2c(c(=O)n1Cc1ccco1)C(c1ccccc1)C(C#N)=C(N)O2 (stereo not given) | 105% (inactive)
89 | Nc1c(C(=O)NCc2ccccc2)nnn1Cc1cccc(Cl)c1 | 25.6% (inactive)
90 | NC(N)=N/N=C/c1ccc(OCc2ccc(Cl)cc2Cl)cc1 | 1.64% (active)
91 | Cn1cc([N+](=O)[O-])c(C(=O)Nc2ccc3c(c2)OCCO3)n1 | 5.15% (active)
92 | CC(C)(C)c1ccc(C(=O)NCCn2c(N)c(C#N)c3nc4ccccc4nc32)cc1 | 66.5% (inactive)
93 | CCNc1nc(NC(C)C)nc(N2CC(=O)N(CC(=O)OCC)C2=N)n1 | 94.3% (inactive)
94 | CC(=O)COc1ccc2c(-c3ccccc3)cc(=O)oc2c1 | 95.5% (inactive)
95 | CC(=O)NC(C)c1nc2ccccc2n1Cc1ccccc1F (stereo not given) | 102% (inactive)
